# The supplement of paper PMC4466140
# How the values were obtained:
# Assay in all cases: SPOT peptide array binding signal intensity (averaged, normalized) (arbitrary units (background-subtracted, floor 0; scale differs between SH3 domains)); higher = stronger binding of the SH3 domain to the peptide
# [1] = molecular target: AgAbp1
# In short: (§1)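 SH3 domains from four yeast species were expressed as GST fusions in E. coli BL21(DE3) and purified on glutathione Sepharose. Each was incubated at 10 μg/ml overnight at 4°C in TBS-based blocking buffer on cellulose membranes bearing synthetic 15-mer peptides, in which serines replaced cysteines. Bound protein was detected with anti-GST antibody, an HRP anti-mouse secondary and luminol, then imaged and quantified with Genespotter. The binding signal is the normalized, background-subtracted spot intensity averaged over replicates, in arbitrary units that are not the same from one domain to another.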
# [2] = molecular target: AgBbc1
# In short: as §1
# [3] = molecular target: AgBem1-D1
# In short: as §1
# [4] = molecular target: AgBzz1-D1
# In short: as §1
# [5] = molecular target: AgBzz1-D2
# In short: as §1
# [6] = molecular target: AgCyk3
# In short: as §1
# [7] = molecular target: AgFus1
# In short: as §1
# [8] = molecular target: AgHof1
# In short: as §1
# [9] = molecular target: AgHse1
# In short: as §1
# [10] = molecular target: AgLsb1
# In short: as §1
# [11] = molecular target: AgLsb4
# In short: as §1
# [12] = molecular target: AgMyo5
# In short: as §1
# [13] = molecular target: AgNbp2
# In short: as §1
# [14] = molecular target: AgRvs167
# In short: as §1
# [15] = molecular target: AgSho1
# In short: as §1
# [16] = molecular target: AgSla1-D1-D2
# In short: as §1
# [17] = molecular target: AgSla1-D3
# In short: as §1
# [18] = molecular target: CaAbp1-D1
# In short: as §1
# [19] = molecular target: CaAbp1-D2
# In short: as §1
# [20] = molecular target: CaBbc1
# In short: as §1
# [21] = molecular target: CaBem1-D1
# In short: as §1
# [22] = molecular target: CaBzz1-D1
# In short: as §1
# [23] = molecular target: CaBzz1-D2
# In short: as §1
# [24] = molecular target: CaCyk3
# In short: as §1
# [25] = molecular target: CaFus1
# In short: as §1
# [26] = molecular target: CaHof1
# In short: as §1
# [27] = molecular target: CaHse1
# In short: as §1
# [28] = molecular target: CaLsb1
# In short: as §1
# [29] = molecular target: CaLsb4
# In short: as §1
# [30] = molecular target: CaMyo5
# In short: as §1
# [31] = molecular target: CaNbp2
# In short: as §1
# [32] = molecular target: CaRvs167
# In short: as §1
# [33] = molecular target: CaRvs167-3
# In short: as §1
# [34] = molecular target: CaSho1
# In short: as §1
# [35] = molecular target: CaSla1-D1-D2
# In short: as §1
# [36] = molecular target: CaSla1-D3
# In short: as §1
# [37] = molecular target: ScAbp1
# In short: as §1
# [38] = molecular target: ScBbc1
# In short: as §1
# [39] = molecular target: ScBem1-D1
# In short: as §1
# [40] = molecular target: ScBzz1-D1
# In short: as §1
# [41] = molecular target: ScBzz1-D2
# In short: as §1
# [42] = molecular target: ScCyk3
# In short: as §1
# [43] = molecular target: ScFus1
# In short: as §1
# [44] = molecular target: ScHof1
# In short: as §1
# [45] = molecular target: ScHse1
# In short: as §1
# [46] = molecular target: ScLsb1
# In short: as §1
# [47] = molecular target: ScLsb2
# In short: as §1
# [48] = molecular target: ScLsb3
# In short: as §1
# [49] = molecular target: ScLsb4
# In short: as §1
# [50] = molecular target: ScMyo3
# In short: as §1
# [51] = molecular target: ScMyo5
# In short: as §1
# [52] = molecular target: ScNbp2
# In short: as §1
# [53] = molecular target: ScPex13
# In short: as §1
# [54] = molecular target: ScRvs167
# In short: as §1
# [55] = molecular target: ScSho1
# In short: as §1
# [56] = molecular target: ScSla1-D1-D2
# In short: as §1
# [57] = molecular target: ScSla1-D3
# In short: as §1
# [58] = molecular target: SpAbp1-D1
# In short: as §1
# [59] = molecular target: SpBbc1
# In short: as §1
# [60] = molecular target: SpBzz1-D1
# In short: as §1
# [61] = molecular target: SpBzz1-D2
# In short: as §1
# [62] = molecular target: SpCyk3
# In short: as §1
# [63] = molecular target: SpHof1
# In short: as §1
# [64] = molecular target: SpHof1-2
# In short: as §1
# [65] = molecular target: SpHof1-3
# In short: as §1
# [66] = molecular target: SpHse1
# In short: as §1
# [67] = molecular target: SpLsb1
# In short: as §1
# [68] = molecular target: SpLsb4
# In short: as §1
# [69] = molecular target: SpMyo1
# In short: as §1
# [70] = molecular target: SpNbp2
# In short: as §1
# [71] = molecular target: SpPex13
# In short: as §1
# [72] = molecular target: SpRvs167
# In short: as §1
# [73] = molecular target: SpSla1-D1-D2
# In short: as §1
# [74] = molecular target: SpSla1-D3
# In short: as §1
binder,measurement,setting,value
AIPPPVPNRPGGTTN,SPOT peptide array binding signal intensity,[1],≤ 0
same,SPOT peptide array binding signal intensity,[2],1380
same,SPOT peptide array binding signal intensity,[3],≤ 0
same,SPOT peptide array binding signal intensity,[4],61
same,SPOT peptide array binding signal intensity,[5],≤ 0
same,SPOT peptide array binding signal intensity,[6],≤ 0
same,SPOT peptide array binding signal intensity,[7],≤ 0
same,SPOT peptide array binding signal intensity,[8],≤ 0
same,SPOT peptide array binding signal intensity,[9],13
same,SPOT peptide array binding signal intensity,[10],373
same,SPOT peptide array binding signal intensity,[11],1024
same,SPOT peptide array binding signal intensity,[12],3.5
same,SPOT peptide array binding signal intensity,[13],≤ 0
same,SPOT peptide array binding signal intensity,[14],269
same,SPOT peptide array binding signal intensity,[15],≤ 0
same,SPOT peptide array binding signal intensity,[16],≤ 0
same,SPOT peptide array binding signal intensity,[17],≤ 0
same,SPOT peptide array binding signal intensity,[18],≤ 0
same,SPOT peptide array binding signal intensity,[19],≤ 0
same,SPOT peptide array binding signal intensity,[20],2040
same,SPOT peptide array binding signal intensity,[21],0.5
same,SPOT peptide array binding signal intensity,[22],570
same,SPOT peptide array binding signal intensity,[23],79
same,SPOT peptide array binding signal intensity,[24],192
same,SPOT peptide array binding signal intensity,[25],≤ 0
same,SPOT peptide array binding signal intensity,[26],0.5
same,SPOT peptide array binding signal intensity,[27],1.75
same,SPOT peptide array binding signal intensity,[28],1
same,SPOT peptide array binding signal intensity,[29],2490
same,SPOT peptide array binding signal intensity,[30],≤ 0
same,SPOT peptide array binding signal intensity,[31],1
same,SPOT peptide array binding signal intensity,[32],1180
same,SPOT peptide array binding signal intensity,[33],1.25
same,SPOT peptide array binding signal intensity,[34],7
same,SPOT peptide array binding signal intensity,[35],≤ 0
same,SPOT peptide array binding signal intensity,[36],≤ 0
same,SPOT peptide array binding signal intensity,[37],≤ 0
same,SPOT peptide array binding signal intensity,[38],515
same,SPOT peptide array binding signal intensity,[39],≤ 0
same,SPOT peptide array binding signal intensity,[40],5
same,SPOT peptide array binding signal intensity,[41],1.5
same,SPOT peptide array binding signal intensity,[42],≤ 0
same,SPOT peptide array binding signal intensity,[43],≤ 0
same,SPOT peptide array binding signal intensity,[44],3
same,SPOT peptide array binding signal intensity,[45],8
same,SPOT peptide array binding signal intensity,[46],1120
same,SPOT peptide array binding signal intensity,[47],302
same,SPOT peptide array binding signal intensity,[48],1950
same,SPOT peptide array binding signal intensity,[49],857
same,SPOT peptide array binding signal intensity,[50],26
same,SPOT peptide array binding signal intensity,[51],1.75
same,SPOT peptide array binding signal intensity,[52],15
same,SPOT peptide array binding signal intensity,[53],858
same,SPOT peptide array binding signal intensity,[54],1860
same,SPOT peptide array binding signal intensity,[55],≤ 0
same,SPOT peptide array binding signal intensity,[56],13.5
same,SPOT peptide array binding signal intensity,[57],≤ 0
same,SPOT peptide array binding signal intensity,[58],≤ 0
same,SPOT peptide array binding signal intensity,[59],358
same,SPOT peptide array binding signal intensity,[60],146
same,SPOT peptide array binding signal intensity,[61],0.5
same,SPOT peptide array binding signal intensity,[62],1
same,SPOT peptide array binding signal intensity,[63],≤ 0
same,SPOT peptide array binding signal intensity,[64],≤ 0
same,SPOT peptide array binding signal intensity,[65],16
same,SPOT peptide array binding signal intensity,[66],8.5
same,SPOT peptide array binding signal intensity,[67],959
same,SPOT peptide array binding signal intensity,[68],2930
same,SPOT peptide array binding signal intensity,[69],9.5
same,SPOT peptide array binding signal intensity,[70],6.5
same,SPOT peptide array binding signal intensity,[71],≤ 0
same,SPOT peptide array binding signal intensity,[72],2560
same,SPOT peptide array binding signal intensity,[73],≤ 0
same,SPOT peptide array binding signal intensity,[74],≤ 0
SRQAIPPPVPNRPGG,SPOT peptide array binding signal intensity,[1],≤ 0
same,SPOT peptide array binding signal intensity,[2],1960
same,SPOT peptide array binding signal intensity,[3],0.5
same,SPOT peptide array binding signal intensity,[4],280
same,SPOT peptide array binding signal intensity,[5],15
same,SPOT peptide array binding signal intensity,[6],≤ 0
same,SPOT peptide array binding signal intensity,[7],≤ 0
same,SPOT peptide array binding signal intensity,[8],39.2
same,SPOT peptide array binding signal intensity,[9],40
same,SPOT peptide array binding signal intensity,[10],1770
same,SPOT peptide array binding signal intensity,[11],1590
same,SPOT peptide array binding signal intensity,[12],74.5
same,SPOT peptide array binding signal intensity,[13],106
same,SPOT peptide array binding signal intensity,[14],362
same,SPOT peptide array binding signal intensity,[15],≤ 0
same,SPOT peptide array binding signal intensity,[16],≤ 0
same,SPOT peptide array binding signal intensity,[17],3.5
same,SPOT peptide array binding signal intensity,[18],156
same,SPOT peptide array binding signal intensity,[19],8.5
same,SPOT peptide array binding signal intensity,[20],3020
same,SPOT peptide array binding signal intensity,[21],30
same,SPOT peptide array binding signal intensity,[22],2510
same,SPOT peptide array binding signal intensity,[23],346
same,SPOT peptide array binding signal intensity,[24],359
same,SPOT peptide array binding signal intensity,[25],23
same,SPOT peptide array binding signal intensity,[26],1
same,SPOT peptide array binding signal intensity,[27],101
same,SPOT peptide array binding signal intensity,[28],3.75
same,SPOT peptide array binding signal intensity,[29],2960
same,SPOT peptide array binding signal intensity,[30],2
